Source: PubChem (National Center for Advancing Translational Sciences (NCATS))
Most compounds without a hit are left out; they make up all but 9.5% or so of the library.
RE007 growth inh: less growth of the S. pombe RE007 Vpr strain. AID 651644. S. pombe RE007 Vpr strain, BacTiter-Glo ATP luminescence, 24 h. 0.21% of 360,000 active. Potency, µM (top dose mostly 92.2 µM), inactives show top-dose activity change, negative = less growth, most hits filed as inhibitors; active means well fitted falling curve with a large enough effect; inconclusive means small, poorly fitted or top-dose-only effect; inactive means no such curve, though single readings can be large or run the other way; further: on the % scale 0 is the no-effect control and ±100 the full control effect; nearly all actives have a fitted effect of over 50% in size
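Fission yeast RE007 carrying one integrated HIV-1 vpr copy, seeded at OD 0.01 in PMG+AL medium with 23 nL pinned compound. Grown 24 h at 30 degrees; viability read by BacTiter-Glo luminescence after 5 min.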
SARS PLpro yeast: SARS-CoV PLP inhibition in yeast. Potency, µM (highest dose often 32.9 µM), for inactives: at the top dose activity, positive = growth rescue, usual class: activators. AID 485353. S. cerevisiae expressing SARS-CoV PLpro, growth rescue. 0.19% of 330,000 active; further: 0% is about no effect; nearly all actives have a fitted effect of over 55% in size
Pf growth 48h: inhibits P. falciparum growth in the first generation, 48 h; P. falciparum luciferase growth in erythrocytes, 48 h; Potency, µM (titrated, usually from 28.7 µM), without a hit: top-dose activity change, negative = inhibition, hits mostly inhibitors; 5.9% of 310,000 active; AID 504832; active means well fitted inhibition curve with a large enough effect; inconclusive means small, poorly fitted or top-dose-only effect, or another doubt; inactive means no such curve, though single readings can be large or run the other way; further: on the % scale 0 is the no-effect control and ±100 the full control effect
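Compounds are pin-transferred into medium, infected erythrocytes (2% hematocrit, 0.1% parasitemia final) are added, and plates sit one parasite generation at 37 C in 5% CO2. Detection reagent is then added and luminescence measured.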
Pf growth 96h: inhibits malaria parasite growth, 96 h; Potency, µM (series often up to 28.7 µM), for inactives: top-dose activity change, negative = inhibition, most hits filed as inhibitors; 6.9% of 320,000 active; AID 504834; P. falciparum luciferase reporter growth, 96 h; active means well fitted inhibition curve with a large enough effect; inconclusive means small, poorly fitted or top-dose-only effect, or another doubt; inactive means no such curve, though single readings can be large or run the other way; further: on the % scale 0 is the no-effect control and ±100 the full control effect
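Parasite growth measured via integrated firefly luciferase reporter in P. falciparum. Infected erythrocytes at 2% hematocrit, 0.05% parasitemia final were treated 96 hours at 37 C under 5% CO2, and luminescence was read.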
NS1 inh: blocks influenza NS1 protein function; AID 2326; 0.4% of 270,000 active; Potency, µM (titrated, usually from 46.1 µM), for the others: top-dose activity, positive = more growth; further: actives are rising curves; nearly all actives have a fitted effect of over 50% in size
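Read-out: OD600 growth recovery of NS1-expressing budding yeast. Cells grown overnight at 30C in -URA glucose medium, washed, resuspended and diluted 1:100 in 2% galactose assay medium, pH 6.0. Same strain lacking NS1 served as positive control.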
Active calls of the source: *; ? = inconclusive; · = no result given; [ ] = dose if it differs, or a comment. Unless noted, the call rests on the fitted dose curve. Potency means the concentration at half of the fitted maximal effect.

SMILES | RE007 growth inh | SARS PLpro yeast | Pf growth 48h | Pf growth 96h | NS1 inh
O=S(=O)(Nc1nc2cc3c(cc2nc1Cl)OCCO3)c1ccccc1 | -1% | 3% | 15µM* | 16% | -2%
CCC1CSC(Nc2ccc(C(=O)/C=C/c3ccc(Oc4ccccc4)cc3)cc2)=N1 (configuration not stated) | 17% | -23% | 10µM* | 6.6µM* | 19%
CCc1ccc(C(=O)CSc2nc(N)cc(=O)[nH]2)cc1 | -8% | 9% | 83% | 10µM* | ?
Cc1ccc(N2CC(C(=O)Nc3ccc4c(c3)OCO4)CC2=O)cc1 (configuration not stated) | 11% | 3% | -3% | 10% | 2%
O=c1oc2ccccc2c(NC(c2ccccc2)c2ccccc2)c1[N+](=O)[O-] | 9% | 6% | 10µM* | 163% | 12%
CCCCc1ccc(NC(=O)CSc2nc(=O)n(CCN(CC)CC)c3c2CCCC3)cc1 | 5% | -4% | 12µM* | 2.1µM* | ·
Clc1ccccc1-c1nnc2sc(-c3cccs3)nn12 | 15% | 22µM* | ? | · | -34%
COc1ccc(CCNc2ncnc3c2nnn3Cc2ccccc2)cc1OC | -19% | -1% | ? | ? | -4%
CC(C)Oc1ccc(CN2CCC2(C)C(=O)Nc2cccc3cccnc23)cc1 (configuration not stated) | 7% | · | · | · | ·
COc1ccc(NC(=O)CC2CCCCC2)cc1OC | -7% | 1% | 3.3µM* | 2.6µM* | -11%
CC[n+]1c(/C=C(\C)Nc2ccccc2)sc2ccccc21 | -1% | -15% | 5.2µM* | -18% | 19%
O=C(C1CCCN(Cc2ccccc2)C1)N1CCCCC1 (configuration not stated) | 7% | 9% | · | ? | 4%
O=C(C1=C[C@H](c2csc3ccccc23)C[C@H](OCc2ccc(CO)cc2)O1)N1CCOCC1 | 4% | -1% | -25% | ? | 3%
CC1=Nc2cc(C(=O)NCCCOC(C)C)ccc2Sc2ccc(C)cc21 | 5% | -2% | 7.4µM* | 45% | ·
Oc1c(Cl)cccc1Cc1cc(Cl)cc(Cl)c1O | 35µM* | · | · | · | ·
COc1ccc(C2(c3ccc(OC)cc3)NC(=O)N(CC(=O)Nc3ccccc3C(F)(F)F)C2=O)cc1 | -18% | -2% | ? | 12µM* | 4%
C=C(C)COc1ccc(-c2ncncc2Oc2ccc(OC)cc2)c(O)c1 | 2% | -14% | 3.7µM* | · | -47%
Nc1c(Br)cc2oc(-c3ccccc3)nc2c1Br | 11% | 15% | 227% | 273% | 5%
CCC1(CC)NC(=O)N(CC(=O)OC(C)C(=O)Nc2cc([N+](=O)[O-])ccc2OC)C1=O (configuration not stated) | 18% | 5% | 38% | -19% | -3%
CCOc1cc2[nH]c(=O)n(CCCCC(=O)NC3CCCCCC3)c(=O)c2cc1OCC | -22% | 11% | ? | · | 6%
COC(=O)C1=C(c2ccc(-c3ccccc3)c(F)c2)C[C@@H]2CC[C@H]1N2C(=O)NCC1CC1 | 4% | -3% | 4.7µM* | ? | ·
CCCCCCCC/C=C\CCCCCCCC(=O)NCCc1ccc(O)c(O)c1 | 16% | · | 10µM* | ? | -9%
O=C(Nc1ccc(N2CCOCC2)cc1)c1ccc(COc2ccccc2)cc1 | -5% | 4% | -7% | ? | 11%
CN1C(=O)/C(=C/c2ccccc2Cl)Sc2ccc(C(=O)N3CCCC3)cc21 | 3% | -4% | ? | 40% | -23%
CCc1nc2ccc(C(=O)NCCC(C)C)cn2c1N(CCN(C)C)CC1CC1 | 0% | · | · | · | ·
SMILES | RE007 growth inh | SARS PLpro yeast | Pf growth 48h | Pf growth 96h | NS1 inh
Fc1ccc(N/N=C2/CC(c3ccccc3)Oc3ccccc32)c(F)c1 (configuration not stated) | 22% | -12% | ? | ? | 0%
CNC(=S)N/N=C1\CC(c2ccccc2)Oc2ccccc21 (configuration not stated) | -4% | 3% | 10µM* | 6.6µM* | 16%
CCOc1ccc(C(C)NC(=S)NC2CCCCC2)cc1OCC (configuration not stated) | 6% | 21% | 0.083µM* | ? | ·
O=C(NC1CCN(C(=O)N2c3ccccc3Sc3ccccc32)CC1)c1ccccc1F | -9% | -27% | 2.9µM* | ? | -15%
CC(C)(C)c1ccc(OCC(=O)O)cc1 | 3% | -2% | ? | 25% | -30%
Cc1cc(=O)oc2c3c(cc(OCC(=O)NC(C)C)c12)OC(C)(C)CC3 | -21% | 0% | 9.3µM* | ? | 4%
N#Cc1ccc(OCC(=O)N2CCN(c3ccc(C(F)(F)F)cn3)CC2)cc1 | -13% | 7%[6.58 µM] | ? | 4.1µM* | ·
CC(C)(C)OC(=O)[C@H](Cc1ccccc1)NC(=O)c1ncn2c1c(=O)[nH]c1ccc(Br)cc12 | -4% | · | · | · | ·
CNCCc1c(C)n[nH]c1C | 1% | -1% | 0% | 12µM* | 0%
Cc1ccc(S(=O)(=O)N2CCCC2)cc1C(=O)NCCOc1ccccc1 | -17% | 2% | ? | -7% | ·
COC(=O)C1=C(c2ccc(F)cc2F)C[C@@H]2CC[C@H]1N2C(=O)NCCCOC(C)C | 1% | 6% | -11% | ? | ·
CN(c1ccccc1)S(=O)(=O)c1cccc(NC(=O)c2cncc(Br)c2)c1 | 11% | -3% | 10µM* | 8.3µM* | -4%
CCN(CC)CCNC(=O)c1ccc(NC(=O)c2cn(-c3ccc(F)cc3)nc2-c2cccc(OC)c2)cc1 | 5% | -5% | 1.9µM* | 1µM* | -7%
Cc1ccc(-n2ncc3c2CCCC3NC(=O)c2ccccc2N2CCOCC2)cc1C (configuration not stated) | -4% | -17% | ? | -1% | -110%
Cc1cc(C)n(-c2nc3ccccc3c(=O)n2OCC#N)n1 | ? | 16% | 1.3µM* | 0.37µM* | -39%
CC(Cc1ccccn1)NC(=O)c1ccc(OC2CCN(CCc3ccccc3)CC2)cc1 (configuration not stated) | 0% | 21% | 12µM* | 13% | 2%
CCOC(=O)c1c(NC(=O)CSc2nnc(Cc3ccccc3)o2)sc(C(C)=O)c1C | -11% | 3% | -21% | · | 10%
CCc1nc2ccc(C(=O)NCCc3ccco3)cc2nc1CC | 13% | -13% | 86% | ? | -8%
COc1ccc(CNCCCC(=O)Nc2c(Cl)ccc(C)c2Cl)cc1OC | -14% | 4% | -8% | -2% | 10%
COc1ccc(CN(C)CC(=O)Nc2cccc(S(=O)(=O)N(C)c3ccccc3)c2)c(OC)c1 | -16% | -5% | ? | 15µM* | ·
Cc1ccc(C(=O)N2CC3(C(C)C)CN(C(=O)c4ccc(C)cc4)CC(C(C)C)(C2)C3=O)cc1 | 13% | 2% | · | 9.3µM* | 3%
